Sampled rows, rich in hits. Any-hit rate of the full collection: about 3%.
CF NFkB inh: cystic fibrosis NF-kB activation inhibition | KKLEB NF-kB-GFP reporter, PAF-induced, GFP fluorescence overnight | inhibition, % at 5 µM | 360,000 compounds, 0.86% hits | AID 588850;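 active = at least 50% inhibition at 5 µM, scaled per plate between neutral and stimulator controls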;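 note: PAF is a Pseudomonas aeruginosa culture filtrate used as stimulus; plate controls were PAF-stimulated DMSO wells for no effect and unstimulated DMSO wells for full effect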
HIF-2a block: inhibitors of HIF-2a; 786-0 RCC cells HIF-2a reporter, luciferase luminescence, overnight; inhibition, % at 18.8 µM; 360,000 compounds, 0.72% hits;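 active = inhibition of the luminescence signal of 40% or more relative to plate controls, in a single-dose primary screen at 18.75 µM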
MITF TRPM1 inh: inhibitors of MITF-driven TRPM1 promoter in melanoma cells; AID 488899; SK-MEL-5 TRPM1 promoter luciferase, 24 h; 330,000 compounds, 0.83% hits; inhibition, % at 12.5 µM;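 active = mean inhibition across replicates of 60% or more, whatever share of single replicates reaches that level; inconclusive = some that reach 60%, reason not given; inactive = mean inhibition across replicates below 60%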
Peg3 prom inh: Peg3 promoter activity inhibition; HeLa PEG-Prom luciferase reporter, luminescence, overnight; inhibition, % at 20 µM; 360,000 compounds, 1.7% hits;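 active = inhibition of at least 50% at 20 µM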
EBV LMP1 NFkB: inhibitors of Epstein-Barr LMP1-induced NF-kappaB reporter; LMP1-induced NF-kappaB luciferase reporter cells, luminescence; inhibition, % at 12.5 µM; 350,000 compounds, 0.69% hits; AID 504558; in the data active = inhibition above about 41%; inconclusive = no clear call, values can overlap the other calls;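 note: 0% = neutral control wells and 100% = reference inhibitor control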
KKLEB cytotox: counter-screen for CF NF-kB inhibitors: cytotoxicity; 360,000 compounds, 0.36% hits; activity change (cytotoxicity), % at 5 µM; KKLEB CF airway cells viability, ATPlite luminescence, overnight; active compounds read low; cells stimulated with P. aeruginosa culture filtrate; AID 602141;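 active = corrected activity change at or below -50% at 5 µM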
CF NFkB inh conf: confirmation of cystic fibrosis induced NF-kB inhibitors | inhibition, % at 5 µM | 1,300 compounds, 64% hits | shares compounds with CF NFkB inh | KKLEB CF airway cells, PAF-induced NF-kB-GFP fluorescence, overnight; in the data active = inhibition above about 40%;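 note: stimulus PAF is a Pseudomonas aeruginosa filtrate and not platelet activating factor; plate controls were DMSO wells with stimulus for no effect and unstimulated DMSO wells for full effect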
* = called active by the depositor; ? = inconclusive; nt = no result shown.

SMILES | CF NFkB inh | HIF-2a block | MITF TRPM1 inh | Peg3 prom inh | EBV LMP1 NFkB | KKLEB cytotox | CF NFkB inh conf
CC1=C(/C=C/C(C)=C/C=C/C(C)=C\C(=O)O)C(C)(C)CCC1 | 66* | 13 | -34 | -20 | -7 | -9 | 70*
COc1ccc(-c2cc(NC=O)c3ncc(-c4cc(OC)c(OC)c(OC)c4)n3c2)cc1 | 52* | -30 | nt | -1 | nt | -28 | 70*
Nc1cccc2c1C(=O)N(C(=O)/C=C/c1ccc(F)cc1)C2=O | 65* | 29 | 42 | 102* | -9 | -24 | 15
O=C(Nc1ccc(OC(F)(F)F)cc1)Nc1cccnc1 | 9 | -79 | -9 | -41 | -7 | -7 | nt
O=C(Nc1cccc(Cl)c1)Nc1ccc(Br)cc1F | 59* | -248 | -18 | -155 | -8 | -43 | 20
Cc1ccc(NC(=O)[C@@H]2O[C@H](CO)[C@H](O)[C@H](O)[C@H]2O)cc1C(F)(F)F | 2 | -11 | nt | 2 | nt | 0 | nt
COCc1cc(S(=O)c2ccc(Cl)cc2)nc(C)n1 (configuration not stated) | 87* | 29 | 17 | 34 | 6 | 0 | 83*
Cc1onc(-c2ccccc2)c1C(=O)Nc1ncc([N+](=O)[O-])s1 | 47 | -22 | 3 | 34 | -1 | -23 | nt
COCCn1c(N)c(S(=O)(=O)c2cccs2)c2nc3ccccc3nc21 | -7 | 14 | -11 | 13 | 0 | 9 | nt
Nc1nc(N)nc(-c2cc([N+](=O)[O-])ccc2O)n1 | 61* | -28 | 10 | 60* | -19 | -21 | 73*
CC(C)NC(=O)C1(C)CCCN1Cc1csc2ccccc12 (configuration not stated) | 12 | 2 | nt | 12 | nt | -9 | nt
COc1ccc(-c2cc(C(F)(F)F)nc(N3CCN(c4ccc(F)cc4)CC3)n2)cc1OC | 54* | 3 | -4 | 20 | 8 | -34 | 41*
C/C(=C\[C@@H](NP(=O)(c1ccccc1)c1ccccc1)c1ccccc1)CO[Si](c1ccccc1)(c1ccccc1)C(C)(C)C | 54* | 3 | 17 | 17 | -5 | -33 | 31
CC(=O)Oc1c(Br)cc(N(C(C)=O)S(=O)(=O)c2ccccc2)c2ccccc12 | 88* | -3 | 32 | -8 | 6 | -41 | 74*
Oc1cc2c(cc1C(c1ccc(Cl)c(Cl)c1)N1CCCC1)OCO2 (configuration not stated) | 64* | 29 | 6 | 31 | 1 | -48 | 44*
O=C(/C=C/c1ccccc1)N1CCOCC1 | -17 | -33 | -17 | -24 | 1 | 6 | nt
NC(=O)c1ccsc1NC(=O)c1ccc([N+](=O)[O-])o1 | 59* | -22 | 67* | 47 | -13 | -29 | -15
Oc1ccc(C[C@H]2CNC(=S)N2CC2CCCN2C[C@H](Cc2ccc(O)cc2)N2C[C@H](Cc3ccc(O)cc3)N(CC3CCCCCC3)C2=S)cc1 (some centres not stated) | 62* | -43 | 72* | 54* | -27 | -14 | 32
OCCCNc1ncnc2scc(-c3ccc(Cl)cc3)c12 | 63* | 24 | 2 | 23 | 25 | -11 | 81*
COc1ccccc1C(NC(C)=O)c1cc(Cl)c2cccnc2c1O (configuration not stated) | 7 | 15 | 11 | 39 | 31 | 6 | nt
C[C@@H]1CN([C@H](C)CO)C(=O)c2cc(NC(=O)Nc3ccc(C(F)(F)F)cc3)ccc2O[C@H]1CN(C)S(=O)(=O)c1cccs1 | 57* | 33 | 0 | 28 | -1 | 1 | 81*
Cc1c(C(=O)OCC(C)C)[nH]c2c1C(=O)CC(c1ccco1)C2 (configuration not stated) | 51* | -61 | 7 | -41 | 4 | -24 | 53*
O=C(NC(c1ccc(-c2ccccc2)cc1)c1cnccn1)C1CCN(Cc2ccc(Cl)c(Cl)c2)CC1 (configuration not stated) | 4 | -11 | nt | 26 | nt | -14 | nt
COc1ccc(Nc2cccc3ccccc23)cc1 | 76* | -115 | -1 | -11 | -29 | -22 | -4
CCCN(CC(=O)Nc1ccccc1C)C(=O)COc1c(C)cccc1C | 4 | -12 | 3 | 2 | 7 | -7 | nt
SMILES | CF NFkB inh | HIF-2a block | MITF TRPM1 inh | Peg3 prom inh | EBV LMP1 NFkB | KKLEB cytotox | CF NFkB inh conf
Cc1cccc(N2CCN(C(=O)c3[nH]c(C(F)(F)F)nc3-c3ccccc3)CC2)c1C | 50* | 9 | nt | -7 | nt | -22 | 87*
CC[C@H](C)[C@@H](CNC)NC[C@@H](Cc1ccc(O)cc1)NCC(C)(C)C | -35 | 3 | -2 | -11 | 23 | -2 | nt
CCC(C)c1ccc(S(=O)(=O)N2CCN(C(=O)CN3C(=O)NC(C)(C4CC4)C3=O)CC2)cc1 (configuration not stated) | -38 | 5 | nt | 4 | -9 | 8 | nt
CC(C)c1ccc(NC(=O)C2Cc3c(-c4ccccc4Oc4ccccc4)ccnc3O2)cc1 (configuration not stated) | -10 | -11 | nt | 13 | nt | -2 | nt
C[C@@H]1CN([C@@H](C)CO)C(=O)c2cc(NS(C)(=O)=O)ccc2O[C@@H](C)CCCCO[C@H]1CN(C)Cc1ccc2c(c1)OCO2 | -3 | 3 | nt | -14 | 13 | -6 | nt
O=C(CC(c1ccc(F)cc1)c1ccco1)N1CCCC1 (configuration not stated) | 4 | -8 | 2 | 4 | -6 | -1 | nt
O=c1ccn2c(n1)SC(c1ccccc1)C2 (configuration not stated) | -2 | 12 | nt | -11 | 1 | -3 | nt
CC1CCC(NC(=O)C2CCC(CNS(=O)(=O)c3ccc4c(c3)C(C)(C)C(=O)N4C)CC2)CC1 (configuration not stated) | -22 | 1 | nt | -7 | nt | 3 | nt
Cc1ccc(-c2cc(C(=O)N3CC(C)OC(C)C3)c3ccccc3n2)o1 (configuration not stated) | 3 | -30 | -18 | -40 | -5 | -7 | nt
C=C1C(=O)O[C@H]2[C@H]1[C@H](OC(=O)/C(C)=C\C)C[C@]1(CO1)[C@@H]1[C@H](OC(C)=O)C=C(C)[C@]21O | -2 | 4 | 3 | 14 | -7 | 15 | nt
CC(C)Oc1ccc(F)cc1-c1cc(C(=O)NCc2ccc(F)cc2)[nH]n1 | -22 | 16 | nt | 20 | nt | -14 | nt
Cc1cnc(C)c(Nc2nc(C(N)Cc3ccc(Cl)cc3)cs2)n1 (configuration not stated) | 10 | 20 | nt | 46 | nt | -12 | nt
COc1cccc(Nc2nc3cc(C)ccc3cc2C)c1 | -33 | 1 | nt | -7 | 2 | 1 | nt
O=C1C(=Cc2ccccc2[N+](=O)[O-])Cc2ccccc21 | 89* | 31 | nt | 100* | 12 | -48 | 85*
Cc1ccc(-c2cc(C(=O)N/N=C/c3c(C)nn(-c4ccccc4)c3C)[nH]n2)cc1 | 50* | 3 | 7 | -4 | 1 | -32 | 84*
CC1CN(c2ccc([N+](=O)[O-])c(NCCOc3ccccc3)c2)CC(C)N1 (configuration not stated) | 11 | -6 | 3 | 29 | -5 | -1 | nt
Cc1ccc(SCc2[nH]nc3c2C(c2ccco2)C(C#N)=C(N)O3)cc1 (configuration not stated) | 16 | 14 | 0 | -4 | 13 | -13 | nt
COc1ccc2cc(C(N)=O)c(=Nc3ccc(C)cc3)oc2c1 | 63* | -215 | -34 | -166 | 26 | -14 | 96*
CCOc1cc2c(cc1O)C(=NOC)CC1C2CCC2(C)C(O)CCC12 (configuration not stated) | 52* | 14 | 33 | -3 | 12 | -17 | 76*
CCCCN1C(=O)C(=O)c2cc(Cl)ccc21 | 63* | 9 | 22 | -2 | 1 | -8 | 47*
Cc1ccc(NS(=O)(=O)c2ccc(-c3coc(C)n3)cc2)c(Cl)c1 | -5 | 3 | nt | 20 | 4 | 8 | nt
C=C(C)[C@@H]1CC[C@]2(C(=O)O)CC[C@]3(C)[C@H](CC[C@@H]4[C@@]5(C)CC[C@H](O)C(C)(C)[C@@H]5CC[C@]43C)[C@@H]12 | 70* | 4 | 5 | 54* | 1 | 5 | 56*

Screening results as filed in PubChem BioAssay.
